# Calls of active or inactive are those of the source. Calls come from the whole dose curve; as a rule, active = well fitted curve in the direction sought with a large enough effect in the repeat runs; inconclusive = weak or mixed curves; inactive = flat fitted curve, though single readings scatter. Positions of bridges follow the written chain, without caps; N, C: chain ends. Non-standard residues stand in square brackets, D forms with d. Residues, ends and D or L forms follow the SMILES beside them. ξ: configuration not given here. *: point of attachment. d(aThr) = C[C@@H](O)[C@@H](N)C(=O)O; ξThr(3R) = C[C@@H](O)C(N)C(=O)O; X3 = CC[C@@H](C)CCCCC(=O)*; dDab = NCC[C@@H](N)C(=O)O
# Test: qHTS assay to test for compound auto fluorescence at 535 nm (green) in HEK293 cell free culture (AID 720682)
# Conditions: cell-free medium, green autofluorescence 485/535 nm; series mostly up to 46 µM; activity change: at the top concentration
# Text: U.S. Tox21 Program National Center for Advancing Translational Sciences [NCATS] NIH Chemical Genomics Center [NCGC] U.S. Environmental Protection Agency [EPA] National Institutes of Environmental Health Sciences [NIEHS] National Toxicology Program [NTP] U.S. Food and Drug Administration [FDA] Tox21 Assay Overview: Compound auto fluorescence often interferes with screening of the compound library against various biological targets and signaling pathways. Some of these compounds may have fluorophoric properties. Such properties may interfere with the assay outputs resulting in false positives and/or negatives. To decrease such complications and ensure the compound activities are relevant in terms of biological response, the Tox21 10K compound library was screened for auto fluorescence. From the fluorophores used as reporter signals in our screening assays, the auto fluorescence equivalencies of compounds against three fluorophores have been evaluated: Triamterene, Fluorescein and Rose Bengal sodium for blue, green and red fluorescence, respectively. The fluorescence intensities were measured using Excitation/Emission wavelengths at 405/460nm, 485/535nm and 540/590nm for blue, green and red labels, respectively. This assay includes the green fluorescence data.
# Tox21 Assay Protocol Summary: 5 uL of culture medium (DMEM containing 10% FBS) per well was dispensed into black wall/clear bottom 1536-well plates using a Multidrop Combi Dispenser (ThermoFisher Scientific, Waltham, MA). After 23 nL compound or DMSO vehicle was transferred into assay plate by a pintool work station (Kalypsys, San Diego, CA), fluorescence intensities in the assay plates were measured by an Envision (PerkinElmer, Shelton, CT) plate reader using three labels for measuring blue, green and red fluorescence at […] 460, 535 and 590nm respectively.
# % is set by controls: 0 for no effect and ±100 for the full control effect.
row,Compound,activity change
1,C=C[C@]1(C)C[C@@H](OC(=O)CSC(C)(C)CNC(=O)[C@H](N)C(C)C)[C@]2(C)[C@H](C)CC[C@]3(CCC(=O)[C@H]32)[C@@H](C)[C@@H]1O,-0.0673% (inactive)
2,CC(C)(C)NC[C@H](O)COc1ccccc1C1CCCC1,"-0.141% [at 18.6 µM, stronger effect = higher value] (inactive)"
3,CCC(Oc1ccccc1)C(=O)N[C@@H]1C(=O)N2[C@@H]1SC(C)(C)[C@@H]2C(=O)O (stereo not given in full),-0.0108% (inactive)
4,CCCCCCCCCCCCOCCCN,0.0772% (inactive)
5,CC[C@@H](C)CCCCC(=O)N[C@H](CCN)C(=O)N[C@@H](C(=O)N[C@H](CCN)C(=O)N[C@@H]1CCNC(=O)C([C@@H](C)O)NC(=O)[C@@H](CCN)NC(=O)[C@@H](CCN)NC(=O)[C@@H](CC(C)C)NC(=O)[C@@H](Cc2ccccc2)NC(=O)[C@@H](CCN)NC1=O)[C@@H](C)O (stereo partly drawn) (X3-[dDab][d(aThr)][dDab][dDab][dDab][dF][dL][dDab][dDab][ξThr(3R)]; lactam 4-C),0.0141% (inactive)
6,CC(=O)N=c1sc(S(N)(=O)=O)nn1C,"0.0568% [at 18.6 µM, stronger effect = higher value] (inactive)"
7,Cc1c(Cl)cccc1Nc1ncccc1C(=O)O,-0.0352% (inactive)
8,CN(C)CC/C=C1/c2ccccc2CSc2ccccc21,"-0.0501% [at 18.6 µM, stronger effect = higher value] (inactive)"
9,CC1CCCC1,"0.209% [at 91.3 µM, stronger effect = higher value] (inactive)"
10,CCCOc1cc(N)ccc1C(=O)OCCN(CC)CC,"-0.157% [at 18.6 µM, stronger effect = higher value] (inactive)"
11,CC(C)(C)C(=O)OCOC(=O)[C@@H]1N2C(=O)[C@@H](N=CN3CCCCCC3)[C@H]2SC1(C)C,"0.234% [at 18.6 µM, stronger effect = higher value] (inactive)"
12,CCOC(=O)CCC(=O)O[C@H]1[C@H](O[C@@H]2[C@@H](C)[C@H](O[C@H]3C[C@@](C)(OC)[C@@H](O)[C@H](C)O3)[C@@H](C)C(=O)O[C@H](CC)[C@@](C)(O)[C@H](O)[C@@H](C)C(=O)[C@H](C)C[C@@]2(C)O)O[C@H](C)C[C@@H]1N(C)C,0.0021% (inactive)
13,CCOC(=O)[C@H](CCc1ccccc1)N[C@H]1CCCN2CCC[C@@H](C(=O)O)N2C1=O,-0.0915% (inactive)
14,C[N+](C)(CCCCCC[N+](C)(C)C1c2ccccc2-c2ccccc21)C1c2ccccc2-c2ccccc21,0.0692% (inactive)
15,Cc1cc(C(=O)NNCc2ccccc2)no1,"-0.0069% [at 18.6 µM, stronger effect = higher value] (inactive)"
16,C[C@]12C=CC(=O)N[C@@H]1CC[C@@H]1[C@@H]2CC[C@]2(C)[C@@H](C(=O)Nc3cc(C(F)(F)F)ccc3C(F)(F)F)CC[C@@H]12,-0.109% (inactive)
17,CCC(=O)OCC(=O)[C@@]1(OC(=O)CC)[C@H](C)C[C@H]2[C@@H]3CCC4=CC(=O)C=C[C@]4(C)[C@@]3(F)[C@@H](O)C[C@@]21C,0.0122% (inactive)
18,CC[C@@H](C(=O)O)[C@@H]1O[C@@H]([C@@H](C)[C@H](O)[C@H](C)C(=O)[C@H](CC)[C@H]2O[C@]3(C=C[C@@H](O)[C@]4(CC[C@@](C)([C@H]5CC[C@](O)(CC)[C@H](C)O5)O4)O3)[C@H](C)C[C@@H]2C)[C@@H](C)C[C@@H]1C,0.0452% (inactive)
19,CN[C@H]1CCc2cc(OC)c(OC)c(OC)c2-c2ccc(OC)c(=O)cc21,0.0239% (inactive)
20,COc1ccc(CCNCC(O)COc2cccc(C)c2)cc1OC (stereo not given),-0.0072% (inactive)

row,Compound,activity change
1,CCOC(=O)[C@H](CS)NCCN[C@@H](CS)C(=O)OCC,0.123% (inactive)
2,Cc1cc(-c2ccc(N=Nc3c(S(=O)(=O)O)cc4cc(S(=O)(=O)O)cc(N)c4c3O)c(C)c2)ccc1N=Nc1c(S(=O)(=O)O)cc2cc(S(=O)(=O)O)cc(N)c2c1O,-2.9% (inactive)
3,NC(N)=NCC1COc2ccccc2O1 (stereo not given),-0.252% (inactive)
4,CNC(C)CCC=C(C)C (stereo not given),0.0257% (inactive)
5,CN1[C@@H]2CCC[C@H]1CC(NC(=O)c1nn(C)c3ccccc13)C2 (stereo not given in full),-0.0383% (inactive)
6,CC(=O)Oc1cc(C)c(OC(C)=O)c2ccccc12,1.05% (inactive)
7,CC[C@]1(O)CC2CN(CCc3c([nH]c4ccccc34)[C@@](C(=O)OC)(c3cc4c(cc3OC)N(C)[C@H]3[C@@](O)(C(N)=O)[C@H](O)[C@]5(CC)C=CCN6CC[C@]43[C@@H]65)C2)C1 (stereo not given in full),0.0426% (inactive)
8,Cc1c(O)cc2c(c1C)O[C@](C)(CCC[C@H](C)CCC[C@H](C)CCCC(C)C)CC2,0.0133% (inactive)
9,CC1(C)S[C@@H]2[C@H](NC(=O)C(C(=O)Oc3ccc4c(c3)CCC4)c3ccccc3)C(=O)N2[C@H]1C(=O)O (stereo not given in full),0.0316% (inactive)
10,Cc1ccc(/C(=C\CN2CCCC2)c2cccc(/C=C/C(=O)O)n2)cc1,-0.0186% (inactive)
11,CCCCCCCCCCCCCCCC(=O)OCCC1CCN(CCCN2c3ccccc3Sc3ccc(S(=O)(=O)N(C)C)cc32)CC1,0.0637% (inactive)
12,CO[C@@H]1[C@@H](O[C@@H]2O[C@H](C)[C@@H](O[C@H]3C[C@@](C)(O)[C@@H](OC(=O)CC(C)C)[C@H](C)O3)[C@H](N(C)C)[C@H]2O)[C@@H](CC=O)C[C@@H](C)C(=O)/C=C/C2OC2C[C@@H](C)OC(=O)C[C@H]1OC(C)=O (stereo not given in full),0.0456% (inactive)
13,CCNC(=O)[C@@H]1CCCN1C(=O)[C@H](CCCN=C(N)N)NC(=O)[C@H](CC(C)C)NC(=O)[C@@H](CC(C)C)NC(=O)[C@H](Cc1ccc(O)cc1)NC(=O)[C@H](CO)NC(=O)[C@H](Cc1c[nH]c2ccccc12)NC(=O)[C@H](Cc1cnc[nH]1)NC(=O)[C@@H]1CCC(=O)N1,-0.0192% (inactive)
14,Nc1c(Br)cc(Br)cc1CNC1CCC(O)CC1 (stereo not given),0.104% (inactive)
15,CN(C)C=Nc1c(I)cc(I)c(CCC(=O)O)c1I,0.0039% (inactive)
16,CC(=O)c1ccc2c(c1)N(CCCN1CCN(CCO)CC1)c1ccccc1S2,0.0376% (inactive)
17,C=CC1=C(C)C2=CC3=NC(=C(CC(=O)[O-])C4=NC(=C(C)C4=C([O-])[O-])C=c4[n-]c(c(C)c4CC)=CC1=N2)C(CCC(=O)[O-])C3C.[Cu+2].[Na+].[Na+].[Na+] (stereo not given),-0.104% (inactive)
18,COc1cc2c(cc1OC)[C@@H](c1ccccc1)CN(C)CC2,0.051% (inactive)
19,CO[C@H]1O[C@@H]2O[C@@]3(C)CC[C@H]4[C@H](C)CC[C@@H]([C@H]1C)[C@@]24OO3,0.0011% (inactive)
20,Cc1onc(-c2ccccc2)c1C(=O)N[C@@H]1C(=O)N2[C@@H]1SC(C)(C)[C@@H]2C(=O)O,0.0216% (inactive)

# Reference: PubChem BioAssay (Tox21)
